In all, about 140,000 sequences were measured (“enrichment ratio after two sorts for PhoP signalling”: median about 0, highest 2% from about 11 on). The entries come from a sample that favours the highest values as a whole. Bounds are passed on as bounds.

The text below walks through data of a collection of fitness landscapes (doi:10.1126/science.1257360).

The labels stand for the following.
B1: PhoQ; a variant is named by its letters at X, in order, P23837 (parent)
chain: MKKLLRLFFPLSLRVRFLLATAAVVLVLSLAYGMVALIGYSVSFDKTTFRLLRGESNLFYTLAKWENNKLHVELPENIDKQSPTMTLIYDENGQLLWAQRDVPWLMKMIQPDWLKSNGFHEIEADVNDTSLLLSGDHSIQQQLQEVREDDDDAEMTHSVAVNVYPATSRMPKLTIVVVDTIPVELKSSYMVWSWFIYVLSANLLLVIPLLWVAAWWSLRPIEALAKEVRELEEHNRELLNPATTRELTSLVRNLNRLLKSERERYDKYRTTLTDLTHSLKTPLXXLQXXLRSLRSEKMSVSDAEPVMLEQISRISQQIGYYLHRASMRGGTLLSRELHPVAPLLDNLTSALNKVYQRKGVNISLDISPEISFVGEQNDFVEVMGNVLDNACKYCLEFVEISARQTDEHLYIVVEDDGPGIPLSKREVIFDRGQRVDTLRPGQGVGLAVAREITEQYEGKIVAGESMLGGARMEVIFGRQHSAPKDE

The variants in this test derive from B1. The test can be described thus: enrichment ratio after two sorts for PhoP signalling (ratio (wild type AVST 3.29)); higher = more functional. Particulars: with PhoP (E. coli).
In the case of DFEW, the enrichment ratio was at most 0.25. To DSVD belongs at most 0.25. Then KHWM, with at most 0.25.

Turning to VFFE, the enrichment ratio is at most 0.25.

With QDVC, the enrichment ratio was at most 0.25.

With AYPL, the enrichment ratio is at most 0.25. Then CSYH, with at most 0.25; and FHNW, with at most 0.25. Then IIGT, with at most 0.25; and SEGD, with 1.88; and SEYD, with at most 0.25. To SEDH belongs at most 0.25; to SECL, 18.7; to SECS, 20.4. Regarding SEEL, the enrichment ratio was at most 0.25. On to SECK, for which the enrichment ratio is at most 0.25.

For the variant SECA, the enrichment ratio worked out at 19.7.

On to SECP, for which the enrichment ratio is at most 0.25. Then NECL, with at most 0.25; and SECI, with 28.3.

Turning to SEAI, the enrichment ratio was found to be 7.14. In the case of FMWQ, the enrichment ratio was at most 0.25. To KFFK belongs at most 0.25.

As for EHGM, the enrichment ratio was at most 0.25. Then IQWT, with at most 0.25.

Turning to KMGN, the enrichment ratio was at most 0.25. To YTDA belongs at most 0.25.

In the case of VCDM, the enrichment ratio was at most 0.25. Then EGPQ, with at most 0.25. Turning to LCVP, the enrichment ratio was at most 0.25. Then FECG, with 30.4; and FEGG, with at most 0.25. Consider STCG, for which the enrichment ratio came out at 9.46. Take QECG: the enrichment ratio is 23. To MECG belongs 9.16; to SENE, at most 0.25; to MECQ, at most 0.25. To IWCG belongs at most 0.25; to SECQ, 11.4; to SENW, at most 0.25. As for SECE, the enrichment ratio was 15.4.

Consider SRCQ, for which the enrichment ratio stood at 1.15. On to DDMI, for which the enrichment ratio is at most 0.25. To WKTT belongs at most 0.25; to EERG, at most 0.25; to WYHV, at most 0.25. Then FLNY, with at most 0.25; and SECV, with 24.5; and SRCV, with 5.55. Then SECG, with 13.7; and SEYV, with 5.27. On to FECA, for which the enrichment ratio was at most 0.25. To FECI belongs 3.72. To SRCG belongs at most 0.25; to SLCG, 6.01. To FECS belongs 19.8. Regarding MMWP, the enrichment ratio is at most 0.25.

For the variant LWRR, the enrichment ratio is at most 0.25. To YSRA belongs at most 0.25.

On to QHHS, for which the enrichment ratio is at most 0.25.

Turning to DQIV, the enrichment ratio was at most 0.25. To GIST belongs 8.78. Then GNST, with 15.1; and GESK, with at most 0.25; and GEST, with 16.9.

Take GVST: the enrichment ratio is at most 0.25. Then MNST, with at most 0.25. Then TNST, with 12.6; and LNST, with at most 0.25. Then MEST, with 5.63; and ARCL, with 4.81; and GDEI, with at most 0.25.

With EMQY, the enrichment ratio is at most 0.25.

Consider PNEV, for which the enrichment ratio was at most 0.25. To IGRG belongs at most 0.25. In the case of IFWY, the enrichment ratio was at most 0.25. To SWHL belongs 0.549. Then HMCK, with at most 0.25; and TTSF, with 13.7; and CKMF, with 38.2. Then TTWG, with 12.2. Consider KQSF, for which the enrichment ratio was at most 0.25.

As to YTWG, the enrichment ratio was at most 0.25. To YTSF belongs at most 0.25. Then CKFF, with at most 0.25; and CTDF, with at most 0.25; and CKAF, with at most 0.25.

Turning to YTDF, the enrichment ratio is at most 0.25. To TTDF belongs 16.9; to STWG, at most 0.25; to HDWN, at most 0.25. Then LGQF, with at most 0.25; and TLMP, with at most 0.25. Then DGEM, with at most 0.25. Turning to EYIG, the enrichment ratio is at most 0.25. Then LWNR, with at most 0.25; and GEFD, with at most 0.25; and SQIR, with at most 0.25.

Turning to MDDP, the enrichment ratio is at most 0.25. Then TTMF, with 20.9; and YTEL, with at most 0.25; and TTHF, with 11.8. To TTPA belongs at most 0.25; to TTPS, at most 0.25. In the case of RIMF, the enrichment ratio was at most 0.25. To THMF belongs 9.68. Then TTEL, with 16.6; and NVDF, with at most 0.25. Then QVDF, with 15.1; and QVHF, with 0.315; and TTYI, with 6.16. On to PVYQ, for which the enrichment ratio was at most 0.25. Take GLRF: the enrichment ratio was at most 0.25.

For VHDP, the enrichment ratio was at most 0.25. Then NRQL, with at most 0.25; and DQAF, with at most 0.25; and KQIG, with at most 0.25.

Regarding WLRY, the enrichment ratio is at most 0.25. Turning to SHDF, the enrichment ratio was at most 0.25. Then NHDF, with at most 0.25; and STWN, with at most 0.25. As to TTAF, the enrichment ratio came to 14.

In the case of YTQF, the enrichment ratio is at most 0.25.

As for LTAF, the enrichment ratio was at most 0.25. Then GTQF, with at most 0.25; and TTQF, with 22.7. Then YTAF, with at most 0.25; and TTWN, with 15.1. Then THDF, with 11.6. As to YTWN, the enrichment ratio is at most 0.25.

Regarding RKCR, the enrichment ratio is at most 0.25. Then QNKW, with at most 0.25; and YVTW, with at most 0.25; and DWIG, with at most 0.25. To ERDP belongs at most 0.25; to VGHC, at most 0.25; to NFWG, at most 0.25.

On to KTWY, for which the enrichment ratio was at most 0.25. Then YTSA, with at most 0.25; and WIYN, with at most 0.25.

In the case of TTYN, the enrichment ratio stood at 12.5. Then KSYN, with at most 0.25; and TTGL, with 12.3; and KQSA, with at most 0.25. To YTWS belongs at most 0.25; to YTGL, at most 0.25. Then TTWS, with 11.9; and TTSA, with 11.5.

STGL: the enrichment ratio came out at 9.48. Take TTWI: the enrichment ratio is 9.7. Regarding IEKA, the enrichment ratio was at most 0.25. Then RHPA, with at most 0.25; and PCEP, with at most 0.25; and MEYV, with 5.49.

For WFPG, the enrichment ratio is at most 0.25.

With TMFD, the enrichment ratio is at most 0.25. To AHCM belongs 9.33; to THSS, 8.94. Then AKKL, with at most 0.25; and YGCL, with 2.74. To YHQH belongs at most 0.25; to YTMF, 5.8. As to TTGF, the enrichment ratio worked out at 17.1. To TTHN belongs 15.7. To NVHI belongs at most 0.25. Then YTHI, with at most 0.25; and WIMF, with at most 0.25; and KSHN, with at most 0.25. On to TTHI, for which the enrichment ratio amounted to 11.5.

Regarding YTHN, the enrichment ratio was at most 0.25. Turning to LTGF, the enrichment ratio is at most 0.25. Then CTMF, with 25.7; and YTGF, with at most 0.25. To WRNH belongs at most 0.25.

For PTGD, the enrichment ratio is at most 0.25.

Turning to HQVK, the enrichment ratio was at most 0.25. Then VNRG, with at most 0.25; and GRVA, with at most 0.25; and FSSR, with at most 0.25. Then SFVK, with at most 0.25.

Take IYPH: the enrichment ratio was at most 0.25. Then WNMY, with at most 0.25; and TKMF, with 11.5.

Regarding MEMF, the enrichment ratio stood at 0.449. Regarding YTMS, the enrichment ratio is at most 0.25. Then WIMS, with at most 0.25; and PTMF, with at most 0.25; and TTMS, with 26.8.

With GTYD, the enrichment ratio is at most 0.25.

As for SAKT, the enrichment ratio was at most 0.25.

For FGAP, the enrichment ratio was at most 0.25. Then FCVG, with at most 0.25. Then RGTF, with at most 0.25; and WISV, with at most 0.25. Then AISV, with 15.9; and ADSV, with 4.14.

In the case of TISV, the enrichment ratio turned out to be 12.8. To VHSV belongs at most 0.25; to RISV, at most 0.25.
